High-throughput results as filed in PubChem.
In the library only some 7.4% were active in any assay of this set; here they are far more common.
FLuc modulator = qHTS profiling assay for firefly luciferase inhibitor/activator using purifed enzyme and Km concentrations of substrates (counterscreen for miR-21 project); Potency, µM (top dose mostly 57.5 µM), for inactives: at the highest dose activity change, negative = inhibition, usual class: inhibitors; purified FLuc, Km substrates, luminescence inhibition; 6.9% of 360,000 active; AID 588342, 2011;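 further: plate controls were vehicle for no effect and reference inhibitor for full effect; nearly all actives have a fitted effect of over 55% in size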
Target sequence (P08659 whole entry, looked up): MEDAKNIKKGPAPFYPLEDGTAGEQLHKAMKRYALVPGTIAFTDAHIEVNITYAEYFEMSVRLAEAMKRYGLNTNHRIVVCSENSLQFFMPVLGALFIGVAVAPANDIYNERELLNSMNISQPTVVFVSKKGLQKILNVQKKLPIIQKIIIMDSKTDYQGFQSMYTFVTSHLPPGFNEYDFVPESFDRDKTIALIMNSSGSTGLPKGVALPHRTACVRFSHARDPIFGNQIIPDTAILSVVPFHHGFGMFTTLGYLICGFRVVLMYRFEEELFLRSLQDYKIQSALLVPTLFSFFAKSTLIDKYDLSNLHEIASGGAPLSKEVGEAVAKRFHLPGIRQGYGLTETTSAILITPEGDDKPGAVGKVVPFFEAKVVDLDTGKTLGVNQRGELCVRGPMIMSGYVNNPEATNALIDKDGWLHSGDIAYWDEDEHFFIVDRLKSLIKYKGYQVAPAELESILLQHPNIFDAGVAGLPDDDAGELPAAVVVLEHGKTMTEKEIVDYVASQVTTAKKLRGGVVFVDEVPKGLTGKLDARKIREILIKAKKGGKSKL
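Purified P. pyralis luciferase, 10 nM final, with Km-level 10 uM D-luciferin and 10 uM ATP in 50 mM Tris acetate pH 7.5, 10 mM Mg acetate, 0.01% Tween-20, 0.05% BSA; 6-point qHTS titration about 60 µM downward; luminescence read.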
SMN2 splice enh = qHTS Assay for Enhancers of SMN2 Splice Variant Expression; HEK293 SMN2-luciferase splicing reporter, luminescence, 30-36 h; Potency, µM (doses to about 46.1 µM), for the others: at the highest dose activity change, positive = activation, usual class: activators; 2.8% of 210,000 active; AID 1458, 2008; further: % of control where 0% means no effect; nearly all actives have a fitted effect of over 55% in size
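HEK293 cells carry an SMN2 minigene-luciferase reporter in which exon 7 inclusion puts luciferase in frame. Cells were seeded at 2000 cells/well, attached for 10-12 hours, then exposed to compounds for 30-36 hours at 37C before ONE-Glo luminescence.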
ELG1 genotox = qHTS screen for small molecules that induce genotoxicity in human embryonic kidney (HEK293T) cells expressing luciferase-tagged ELG1 | HEK293T ELG1-luciferase reporter, luminescence, 16 h | Potency, µM (doses to about 46 µM), for the others: at the highest dose activity change, positive = activation, most hits filed as activators | 1.3% of 330,000 active; further: % of control where 0% means no effect; nearly all actives have a fitted effect of over 60% in size
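DMSO vehicle served as control against compound-treated ELG1-luciferase HEK293T cells; exposure lasted 16 hr at 37 °C and 5% CO2, followed by ONE-Glo luminescence detection after 30 min.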
Rab9 prom act = qHTS Assay for Rab9 Promoter Activators | AID 485297, 2010 | Potency, µM (titrated, usually from 9.22 µM), for the others: at the highest dose activation, negative = inhibition, hits mostly activators | 2.8% of 320,000 active | Huh7 Rab9 promoter-luciferase reporter, luminescence, 24 h; further: % of control where 0% means no effect; nearly all actives have a fitted effect of over 60% in size
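Rab9 promoter-driven luciferase in stably transfected Huh7 cells; 1500 cells/well rested 2 h, exposed to compound in DMSO for 24 h at 37 °C, 5% CO2. Luminescence read 10 min after adding luciferase reagent at ambient temperature.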
Luc counter = Counterscreen for Luciferase (Kinase-Glo TM) Inhibition; Luciferin 4-monooxygenase (Photuris pensylvanica), Q27757; Kinase-Glo luciferase, ATP luminescence, 8 min; Potency, µM (series often up to 38.3 µM), for inactives: at the top dose activity change, negative = inhibition, actives largely listed as inhibitors; 0.28% of 200,000 active; AID 1379, 2008; further: on the % scale 0 is the no-effect control and ±100 the full control effect; nearly all actives have a fitted effect of over 60% in size
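Substrate mix (final 50 mM imidazole pH 7.2, 50 mM KCl, 7 mM MgCl2, 10 uM ATP, 0.01% Tween 20, 0.05% BSA) plus pin-tool compound, then Kinase-Glo detection mix; 8 min ambient, luminescence read.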
NPC1 promoter act = qHTS Assay for NPC1 Promoter Activators; 2.4% of 320,000 active; Huh7 NPC1 promoter luciferase reporter, 24 h; Potency, µM (highest dose often 9.22 µM), without a hit: top-dose activation, usual class: activators; further: % of control where 0% means no effect; nearly all actives have a fitted effect of over 60% in size
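Luciferase expression driven by the NPC1 promoter was measured in stably transfected Huh7 cells after a 24 h compound incubation, using a luciferase reagent and a luminescence read.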
Active calls of the source: *; ? = inconclusive; . = no result shown; [ ] = another dose, or the depositor's remark. The call rests on the fitted dose curve; in most records, active means well fitted curve in the direction sought with a large enough effect; inconclusive means small, poorly fitted or top-dose-only effect, or another doubt; inactive means no such curve, though single readings can be large; an effect the other way counts as inactive or inconclusive. Potency means the concentration at half of the fitted maximal effect.

SMILES | FLuc modulator | SMN2 splice enh | ELG1 genotox | Rab9 prom act | Luc counter | NPC1 promoter act
Cc1ccnc(NCc2ccc(Br)cc2)c1 | ? | . | 0% | 12% | . | 22%
Nc1ccc2nc(-c3ccccc3)c(-c3ccccc3)nc2c1 | 2% | . | -3% | -3% | . | -7%
CC(C)NC(=O)c1ccc(NC(=O)N2CCCCc3ccccc32)cc1 | -4% | . | . | . | . | .
COc1cc([N+](=O)[O-])ccc1N/C=C/C(=O)c1cccs1 | 0.12µM* | 1.6µM* | ? | 1.1µM* | ? | 0.5µM*
CCCOc1ccc(CSc2ncn[nH]2)cc1 | 11µM* | ? | ? | 26% | 4% | 17%
COc1ccc2c(=O)c(CC(=O)O)coc2c1 | . | 4% | . | . | -1% | .
COc1ccc2c(c1)c(=O)c(S(=O)(=O)c1ccc(Cl)cc1)cn2Cc1cc(C)ccc1C | 1% | -5% | . | . | . | .
COC(=O)C1CCN(c2csc3ccc(Cl)cc3c2=O)CC1 | 7.6µM* | . | . | . | . | .
Clc1ccc(CSc2cc3c(nn2)-c2ccccc2CC3)cc1 | 12µM* | 12% | 6% | 28% | 4% | ?
CC(=O)N(/N=C1\Sc2ccccc2C1=O)c1cccc(C)c1 | 11µM* | 5.6µM* | ? | 14% | ? | ?
Cc1[nH]c2ccccc2c1C(=O)CSC(=S)N1CCCCC1 | 9.5µM* | 8.9µM* | ? | ? | -6% | ?
CN(C)CCCNC(=O)c1ccc(/C=N/O)nc1 | 11µM* | . | ? | 2.8µM* | -4% | 2.5µM*
Cc1cc(C)n2nc(C(=O)OCC(=O)c3cc(C)n(CC4CCCO4)c3C)nc2n1 (centres undefined) | -17% | 6% | -1% | -4% | 6% | 1%
CCOC(=O)c1c(C)c(C(=O)Nc2ccc3c(c2)OCO3)c(C)n1C | -13% | -29% | 2% | 1% | -3% | 5%
COc1cc(/C=C2/C(=N)N3OC(C)=CC3=NC2=O)ccc1OC(=O)c1ccco1 | 4% | -1% | 0% | 1% | -1% | -4%
CN=C1NN=C(c2cc(C)n(-c3ccc(Cl)cc3)c2C)CS1 | 4.8µM* | -7% | ? | 2.5µM* | -6% | 4µM*
O=C(Cn1nc(-c2ccccc2)ccc1=O)Nc1ccc(N2CCN(C(=O)c3cccs3)CC2)cc1 | 5% | . | -9% | -1% | -1% | -3%
CN1CCN(c2ncc3nc(-c4ccccc4)c(=O)n(-c4ccccc4)c3n2)CC1 | . | -8% | . | . | 1% | .
O=C(NCc1ccccc1)c1cnc(Cl)c(Cl)c1 | -1% | . | 4% | 12% | . | -2%
COc1cccc(/C=N/Nc2snc(SC)c2C#N)c1 | 4.8µM* | -28% | 2% | 25% | -3% | ?
Cc1ccccc1OCCC(=O)Nc1ccc2c(C)cc(=O)oc2c1 | 3% | . | 21% | 15% | . | -4%
COc1cc(O)c2c(O)c3c(c4c2c1[C@@]1(C4)C(C)=CCCC1(C)C)[C@H](O)[C@@]1(O)CC(=O)C(C(N)=O)=C(O)[C@]1(O)C3=O | . | 1%[9.22 µM] | . | . | -8%[7.66 µM] | .
Cc1ccc(OCCC(=O)OCC(=O)Nc2cc(S(=O)(=O)N(C)C)ccc2C)cc1 | 11µM* | 0% | 2% | -2% | 2% | -5%
Cc1cc(-c2ccccc2)nc(N/N=C/c2ccc(O)cc2O)n1 | ? | . | 0% | 4% | . | 3%
CC(=O)Nc1ccc(NC(=O)c2ccccc2CCc2ccccc2)cc1 | -2% | 32µM* | -6% | -4% | 1% | 1%
SMILES | FLuc modulator | SMN2 splice enh | ELG1 genotox | Rab9 prom act | Luc counter | NPC1 promoter act
O=C(Nc1cccc(-c2nc3ccccc3[nH]2)c1)c1c(F)cccc1F | 12µM* | 10% | . | . | . | .
CCOc1ccc(C2CC(=O)c3c([nH]c(C(=O)OCCOc4ccccc4)c3C)C2)cc1 (centres undefined) | -7% | 1% | . | . | . | .
Cc1nn(-c2nc3ccccc3[nH]2)c(=O)c2ccccc12 | 0.076µM* | -98% | ? | 0.1µM* | 1.4µM* | ?
CCc1ccc(Nc2ncc3c(n2)CC(C)(C)CC3=O)cc1 | 15µM* | . | ? | 2.5µM* | . | 3.2µM*
O=C(CCCc1nc(-c2ccccc2Cl)no1)N1CCOCC1 | -11% | -11% | -1% | 8% | 5% | -1%
CC(NC(=O)Cc1ccc(Br)cc1)c1ccccc1 (centres undefined) | 3% | . | 0% | -1% | . | -1%
O=C(O)CCSc1nnc(-c2ccc3c(c2)OCO3)o1 | 13µM* | -29% | -3% | -10% | -20% | -10%
Clc1ccccc1-c1nc(-c2ccc(Br)o2)no1 | 1.2µM* | . | 4.1µM* | 0.71µM* | . | 1.3µM*
Cn1ncc(Cl)c1C(=O)N1CCN(c2ccc(F)cc2)CC1 | -7% | . | -5% | -8% | . | -6%
COc1cccc(OCCCCSc2ncccn2)c1 | ? | 18% | ? | 16% | 0% | 13%
Cc1nn(-c2ccccc2)c2c1C(c1ccccc1)C(C#N)=C(N)O2 (centres undefined) | -1% | -7% | -1% | -1% | 3% | -2%
CC(=O)Nc1ccc(N2C(=O)c3cccc4c(O)ccc(c34)C2=O)cc1 | ? | . | 0% | 1% | . | 0%
O=C(c1ccc(F)cc1F)N1CCN(S(=O)(=O)c2ccc3c(c2)OCCO3)CC1 | 0% | . | -2% | -6% | . | -2%
O=S(=O)(c1ccc(Nc2ccc(-c3ccc4c(c3)OCCO4)nn2)cc1)N1CCCC1 | 5.4µM* | 5% | 2% | 20% | 0% | 17%
COc1ccc(S(=O)(=O)N2CCOCC2)cc1NC(=O)c1cccs1 | 1% | . | 6% | -3% | . | 2%
O=C(CNC(=O)c1ccccc1Cl)OCC(=O)N1CCc2ccccc21 | 13µM* | 6% | ? | 9% | -3% | 3%
C[C@H]1CN([C@@H](C)CO)C(=O)c2cccc(NC(=O)c3ccc(-c4nccs4)cc3)c2O[C@@H]1CN(C)C(=O)NC1CCCCC1 | . | . | 2% | . | . | .
CCCCOC(=O)Nc1ccc(N2CCOCC2)cc1 | 15µM* | 11µM* | ? | 3.2µM* | -1% | ?
CCC(=O)Nc1ccc(-c2csc(NNC(C)=O)n2)cc1 | -7% | -10% | 0% | -3% | 3% | -5%
CCC(Sc1nncn1C)C(=O)Nc1nnc(-c2ccccc2Cl)s1 (centres undefined) | -20% | 22% | ? | 3% | 0% | 16%
